We go through 25 molecules from PubChem BioAssay AID624418 (National Center for Advancing Translational Sciences (NCATS), 2012).

Hit rate of the full screen: of about 410,000 compounds, about 530 (0.13%) were called active. Another 5% or so got no clear call; they are omitted. The entries come from a sample that favours actives as a whole. Unmarked numbers belong to inactive results. Calls come from the whole dose curve; as a rule, active = well fitted inhibition curve with a large enough effect; inconclusive = small, poorly fitted or top-dose-only effect, or another doubt; inactive = no such curve, though single readings can be large or run the other way.
% is set by controls: 0 for no effect and ±100 for the full control effect; potency is the fitted concentration of half-maximal effect.

A short description of this assay: qHTS of GLP-1 Receptor Inverse Agonists: Cytotox Screen.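 Note: loss of luciferase light is scored as toxicity.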 The note with it: HEK293 cAMP-luciferase reporter cells, luminescence, 24 h; series mostly up to 38.3 µM; activity change, negative = inhibition: at the top concentration. An excerpt: The overall goal of this project was to develop a novel assay for discovering small molecule ligands for class B1 G protein-coupled receptors (GPCRs). Very few agonists (or inverse agonists) with generally weak activity for this entire group of physiologically important receptors are known to date. To establish proof-of-principle that this critical bottleneck can be overcome with a suitable screening approach, our studies focused on the class B1 receptor for glucagon-like peptide-1 (GLP-1R), a potential therapeutic target for diabetes and neurodegenerative disease.
The assay was developed using a cell-based functional readout. Toward this goal, stably transfected HEK293 cell clones were established that co-express (i) a cAMP-responsive luciferase reporter gene, and (ii) constitutively active GLP-1R that upon ligand interaction inhibit (inverse agonists) the luciferase activity. In addition, two control cell lines were developed: (i) one that express only the cAMP-responsive reporter gene to enable initial exclusion of GLP-1R independent effects of candidate probes; and (ii) one with the reported gene cloned with another constitutively active orphan receptor GPR119 to enable exclusion of GLP-1R independent inhibitor effects of candidate inverse agonists.
To that end, this assay was optimized for 1536-well format and screened against the MLSMR. Then the same collection was run in this cytotoxicity assay where inhibition was the undesired outcome.
NIH Molecular Libraries Probe Production Network [MLPCN]
NIH Chemical Genomics Center [NCGC]
PI Name: Martin Beinborn, Tufts Medical Center
Six ul of cell suspension (200 cells/uL in DMEM + 10% Nu serum + 1% pen-strep) is dispensed in a white solid 1536-well plate. The plates are incubated for 12 hours at 37 deg C at 5% CO2 followed by addition of 23 nL compounds. After 24 hr incubation at 37 deg C and 5% CO2, 3 uL of luciferase assay detection reagent is added. A luminescence read is obtained on the PerkinElmer Viewlux after 12 min incubation at room temperature.
`COc1ccc(CS(=O)/C(Cl)=C(/Cl)C(=O)Nc2ccc(OC)nc2)cc1` (stereo not given): the Potency was 3.98 µM (active).
For `COc1ccccc1OC(=O)c1ccc(C)c(S(=O)(=O)N2CCOCC2)c1`, the “activity change, negative = inhibition” value is 0.53%.
On to `c1cc2c(c(NC3=NCCCS3)c1)CCCC2`, for which the “activity change, negative = inhibition” value is -18%.
As to `O=C(Nc1ccc(OC(F)(F)F)cc1)c1ccc2c(c1)no[n+]2[O-]`, the Potency was 11.2 µM (active).
`Cc1nnc(NC(=O)c2cccn(Cc3cccc(F)c3)c2=O)s1`: the “activity change, negative = inhibition” value was 4.13%.
Take `O=C(Nc1nnc(-c2ccccc2)o1)c1cccc(S(=O)(=O)N2CCOCC2)c1`: the Potency was 10 µM (active).
On to `CCOC(=O)[C@]12Cc3cc(OC)ccc3[C@H]1N(C(C)C)C(=O)c1ccccc12`, for which the “activity change, negative = inhibition” value is -28.2%.
For `NC(=O)c1sc2nc3c(c(-c4ccccc4)c2c1N)CCC3`, the “activity change, negative = inhibition” value is 56.3%.
For `O=C(Nc1ccc(Cl)cn1)Nc1cccs1`, the “activity change, negative = inhibition” value was 49.1%.
In the case of `NS(=O)(=O)c1ccc(NC(=O)COC(=O)c2c3c(nc4ccccc24)/C(=C\c2ccc4c(c2)OCO4)CCC3)cc1`, the “activity change, negative = inhibition” value was 80.2%.
On to `C=CCC[C@@H](Cc1ccc(F)cc1)C(=O)OC[C@H](Cc1c[nH]c2ccccc12)NC(=O)[C@@H](CC=C)CC(=O)N(CCO)Cc1ccccc1`, for which the “activity change, negative = inhibition” value is 7.51%.
With `CC(C)c1ccc(C=NNc2ccc([N+](=O)[O-])cn2)cc1`, the “activity change, negative = inhibition” value is 44.1%.
Turning to `O=C1N[C@H](Cc2c[nH]c3ccccc23)COC(=O)[C@H](Cc2ccc(F)cc2)C/C=C\C[C@H]1CC(=O)N(CCO)Cc1ccccc1`, the “activity change, negative = inhibition” value is -58.3%.
With `Cc1ccc(NC(=O)N(Cc2ccc3c(c2)OCO3)C2CCN(Cc3ccccc3)CC2)cc1F`, the “activity change, negative = inhibition” value was -0.237%.
With `Cc1cc(C)c2c(c1)cc(C)c1nnc(SCC(=O)Nc3cc(C)on3)n12`, the Potency was 10 µM (active).
With `CCc1ccc(OCC(=O)N2CCN(CC(=O)Nc3ccccc3Cl)CC2)cc1`, the “activity change, negative = inhibition” value was -14.3%.
Turning to `C=CC(=O)Nc1ccc(Nc2ccnc(Nc3ccc(N4CCN(C)CC4)cc3)n2)cc1`, the Potency is 10 µM (active).
`COc1cccc2sc3cc(NCC[C@@H]4CCCN4C)ccc3c(=O)c12`: the “activity change, negative = inhibition” value was 221%.
Same read-out and setting: the value for `CCN(CC)CCCC(C)n1c2nc(=O)[nH]c(=O)c-2nc2cc(Cl)ccc21` (stereo not given) was 490%; that for `Nc1ccc(-c2sc(N)nc2-c2ccccc2)cc1` was 184%; that for `Cc1cccc(Cn2cccc(C(=O)Nc3ccc4c(c3)OCCO4)c2=O)c1` was 4.23%.
In the case of `CCOc1ccc2nc(Nc3nc4ccc(NC(C)=O)cc4s3)sc2c1`, the “activity change, negative = inhibition” value was 37.9%.
`CCC1(CC(C)c2ccccc2)C(=O)NC(=O)NC1=O` (stereo not given): the “activity change, negative = inhibition” value was 9.72%.
For `O=C(c1cc(S(=O)(=O)N2CCOCC2)ccc1F)N1CCC2(CC1)OCCO2`, the “activity change, negative = inhibition” value is -20.6%.
As for `COc1ccc(-c2nc3cnccn3c2NC2CCCCC2)cc1-c1cccc(Cl)c1`, the “activity change, negative = inhibition” value was 77.1%.
